Test results published in PubChem BioAssay AID1159580 (chemical genetic matrix, 2015).
Among all 5,500 compounds or so, about 2,000 (36%) were called active. About 18% were inconclusive and are not listed. Rule as the data show it: active = normalized growth mostly below about 0.91 (no sharp cut-off); inconclusive = no clear call, values can overlap the other calls; inactive = mostly above about 0.92. The list shows a part of the results.

Experiment: chemical genetic growth profiling, strain panel (AID 1159580);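 also: tested at 20 µM; growth read once vehicle control cultures reached saturation at 30 °C; 1 = growth at the plate median or of vehicle wells; lower values mean less growth of the strain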
Details: growth OD

Measured: normalized growth

CC(C)c1nc2ccccc2[nH]1
inactive: S. cerevisiae deletion strains, locus YAL013W, strain DEP1, stronger effect = lower value 1.01 | S. cerevisiae deletion strains, locus YBR229C, strain ROT2, stronger effect = lower value 1.03 | S. cerevisiae deletion strains, locus YCL061C, strain MRC1, stronger effect = lower value 1.01 | S. cerevisiae deletion strains, locus YDL101C, strain DUN1, stronger effect = lower value 1.03 | S. cerevisiae deletion strains, locus YDL134C, strain PPH21, stronger effect = lower value 1.02 | S. cerevisiae deletion strains, locus YDR150W, strain NUM1, stronger effect = lower value 0.993 | S. cerevisiae deletion strains, locus YEL061C, strain CIN8, stronger effect = lower value 1.01 | S. cerevisiae deletion strains, locus YGR078C, strain PAC10, stronger effect = lower value 1.01 | S. cerevisiae deletion strains, locus YHR030C, strain SLT2, stronger effect = lower value 1.02 | S. cerevisiae deletion strains, locus YHR087W, strain rtc3, stronger effect = lower value 1.03 | S. cerevisiae deletion strains, locus YJR043C, strain POL32, stronger effect = lower value 1 | S. cerevisiae deletion strains, locus YJR075W, strain HOC1, stronger effect = lower value 1.02 | S. cerevisiae deletion strains, locus YLR039C, strain RIC1, stronger effect = lower value 1.01 | S. cerevisiae deletion strains, locus YLR058C, strain SHM2 (second series), stronger effect = lower value 1.01 | S. cerevisiae deletion strains, locus YLR085C, strain ARP6, stronger effect = lower value 1.03 | S. cerevisiae deletion strains, locus YLR262C, strain YPT6, stronger effect = lower value 1 | S. cerevisiae deletion strains, locus YML094W, strain GIM5, stronger effect = lower value 1.01 | S. cerevisiae deletion strains, locus YMR219W, strain ESC1, stronger effect = lower value 1.01 | S. cerevisiae deletion strains, locus YMR263W, strain SAP30, stronger effect = lower value 1.02 | S. cerevisiae deletion strains, locus YNL128W, strain TEP1, stronger effect = lower value 1.01 | S. cerevisiae deletion strains, locus YNL153C, strain GIM3, stronger effect = lower value 1.01 | S. cerevisiae deletion strains, locus YNL298W, strain CLA4 (second series), stronger effect = lower value 1 | S. cerevisiae deletion strains, locus YNL322C, strain KRE1, stronger effect = lower value 1.02 | S. cerevisiae deletion strains, locus YNR030W, strain Alg12, stronger effect = lower value 1.01 | S. cerevisiae deletion strains, locus YOL006C, strain TOP1, stronger effect = lower value 1 | S. cerevisiae deletion strains, locus YPL055C, strain LGE1, stronger effect = lower value 1.04 | S. cerevisiae deletion strains, locus YPL241C, strain CIN2, stronger effect = lower value 1 | S. cerevisiae deletion strains, locus YPR135W, strain CTF4, stronger effect = lower value 1.05 | S. cerevisiae strains, strain wild type, stronger effect = lower value 1.01
